From PubChem BioAssay

Target: Torsin-1A (Homo sapiens) (UniProt O14656)
Experiment: torsin A mutant lysate binding on microarrays – cell lysate, small-molecule microarray, COS7 lysate, 635/667 nm fluorescence, primary screen (AID 1150);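 note: score pools 667 nm emission and signal to noise measuring lysate protein binding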
Settings: COS7 hTOR1A mutant lysate, 635 nm fluorescence, higher = more signal

Torsin-1A (Homo sapiens), sequence (O14656 whole entry, looked up): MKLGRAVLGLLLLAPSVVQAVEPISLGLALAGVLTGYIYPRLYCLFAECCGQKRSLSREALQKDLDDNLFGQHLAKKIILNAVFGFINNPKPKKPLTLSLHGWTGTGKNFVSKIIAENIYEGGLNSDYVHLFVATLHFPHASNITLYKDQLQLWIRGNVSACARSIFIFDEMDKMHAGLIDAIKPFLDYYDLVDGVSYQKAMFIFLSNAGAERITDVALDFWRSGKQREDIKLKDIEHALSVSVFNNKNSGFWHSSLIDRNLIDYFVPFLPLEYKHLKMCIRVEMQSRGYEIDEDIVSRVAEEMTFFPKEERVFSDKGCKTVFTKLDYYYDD

SMILES	composite z-score
COc1cc(CO)cc(I)c1O[C@H]1C=C(C(=O)NCCO)C[C@@H](N(CC2CCCCC2)C(=O)c2cc3ccccc3oc2=O)[C@@H]1O	0.0077
C=C(CCCC)/C(=C/C[C@@H](OC(=O)c1ccncc1)c1cccc(OCCO)c1)c1cc(C(=O)OC)ccc1OC	0.76
C=CCC(OC(C)=O)[C@@H]1[C@@H](N(Cc2ccc(-c3ccccc3)cc2)C(=O)c2ccc(-c3ccccc3)cc2)c2cc(OCCCO)ccc2N1C(=O)Cc1ccc(OC)cc1 (stereo partly specified)	-0.37
CC(=O)NCCCC[C@@H]1NC(=O)[C@H]2C[C@@H](C(=O)NCCCCCCN(C)C)[C@@H](c3ccc(O)cc3)N2C1=O	1.21
Cc1ccc(S[C@]2(C(=O)NC(C)C)CC(=O)N(C3Cc4ccccc4C3)[C@@H]2c2ccc(CO)cc2)cc1	0.764
Cc1ccc(N2C(=O)c3ccccc3[C@](C)(C(=O)NCC(C)C)[C@@H]2c2ccc(CO)cc2)nc1	-1.26
[N-]=[N+]=NCc1ccccc1C[C@]1(C(=O)N2CCCCC2)N=C(c2ccc(OCCCO)cc2)O[C@H]1c1ccccc1CN=[N+]=[N-]	0.741
C=C(CCCC)/C(=C/C[C@H](OC(=O)c1ccncc1)c1cccc(OCCO)c1)c1cc(C(=O)OC)ccc1OC	0.458
O=C(CS)NCCCCCCNC(=O)[C@@H]1C[C@@H]2C(=O)N[C@@H](Cc3ccccc3)C(=O)N2[C@@H]1c1ccc(O)cc1	1.14
C=C(CCCC)C(=O)CC[C@@H](OC(=O)c1cccnc1)c1cccc(OCCO)c1	0.0906
COc1ccc([C@H]2C[C@H]3C(Br)=C[C@]2(OC)C(=O)[C@]32CO2)cc1	-0.278
C=C(C(=O)CC[C@H](OC(=O)c1ccccc1-c1ccccc1C(=O)O)c1ccc(CO)o1)C(C)C	0.669
C#CCCCON=C1C[C@@H](O)[C@@H](O)[C@@H]2[C@@H]3C(=O)N(Cc4ccc5c(c4)OCO5)C(=O)[C@@H]3CC[C@H]12	0.267
COC(=O)c1ccc(C#CC(NP(=O)(c2ccccc2)c2ccccc2)c2ccccc2)cc1 (stereo unspecified)	-0.199
CCOC(=O)C1=CC[C@@H](c2ccc(-c3ccc(OCc4ccccc4)cc3)c(OC)c2)N(S(=O)(=O)c2ccc(C)cc2)[C@H]1c1ccccc1	0.518
CC(c1ccccc1)C(O)C1C=CC2C(=O)N(C)C(=O)C2N1N(c1ccccc1)c1ccccc1 (stereo unspecified)	0.426
C=C[C@H](OC)[C@@H](OC(=O)Nc1ccc(SC)cc1)c1ccc(O)c(F)c1	0.23
C=C(CCCC)C(=O)CC[C@@H](OC(C)=O)c1ccccc1OCCO	0.915

SMILES	composite z-score
CC(=O)NCCCC[C@@H]1NC(=O)[C@H]2C[C@@H](C(=O)NCCCCCCN(C)C)[C@@H](c3cccc(OCCO)c3)N2C1=O	1.88
CCCC=C(CCC)[C@@H](NS(=O)(=O)c1cccc(C(F)(F)F)c1)c1ccc(C(=O)OC)cc1	-0.223
O=C(NCc1ccccc1)[C@@]1(Cc2ccccc2)COC(c2ccc(OCCCO)cc2)=N1	0.737
[N-]=[N+]=NCc1ccccc1[C@H]1OC(c2ccc(OCCCO)cc2)=N[C@@]1(Cc1ccccc1N=[N+]=[N-])C(=O)NCc1ccccc1	0.681
NC(=O)NCC#Cc1ccc2c(c1)[C@]1(C(=O)N2)[C@H](C(=O)N2CCCCCCC2)[C@H]2C(=O)O[C@H](c3ccccc3)[C@H](c3ccccc3)N2[C@@H]1c1ccccc1OCCO	1.53
C#CCNC(/C=C/c1ccccc1)CO (stereo unspecified)	0.443
O=C1C2C=CC(C(O)C(c3ccccc3)c3ccccc3)N(Nc3ccc([N+](=O)[O-])cc3)C2C(=O)N1c1ccccc1 (stereo unspecified)	0.871
C=C(CCCC)/C(=C/C[C@@H](OC(=O)c1ccncc1)c1ccc(CO)o1)c1cnc2ccccc2c1	1.07
CCc1cccc(NC(=O)O[C@H]2[C@H](OC(=O)Nc3ccccc3)[C@@H](OC(=O)Nc3ccccc3)[C@@H](OC)O[C@@H]2CO)c1	0.896
C=CC[C@]1(C(=O)N2CCCCC2)N=C(c2ccc(OCCCO)cc2)O[C@H]1c1ccccc1N=[N+]=[N-]	1.06
C#C[C@H](O[Si](C#Cc1ccccc1)(C(C)C)C(C)C)c1ccccc1	-0.543
CCOC(=O)C1=CC[C@@H](c2ccccc2)N(S(=O)(=O)c2ccc(C)cc2)[C@H]1C	1.25
O=C(N1CCCCC1)[C@@]1(CCS(=O)(=O)c2ccccc2)N=C(c2ccc(OCCCO)cc2)O[C@H]1c1ccccc1	0.623
CC(C)(C)OC(=O)CC[C@]1(C(=O)N2CCCCC2)N=C(c2ccc(OCCCO)cc2)O[C@H]1c1ccccc1	1.04
N#Cc1ccc(NN2C(C(O)CCc3ccccc3)C=CC3C(=O)N(c4ccccc4)C(=O)C32)cc1 (stereo unspecified)	0.985
Cc1ccc(S[C@]2(C(=O)NC3CC3)CC(=O)N(Cc3cc(C(F)(F)F)cc(C(F)(F)F)c3)[C@@H]2c2ccc(CO)cc2)cc1	0.227
C#CCCCON=C1C[C@@H](O)[C@@H](O)[C@@H]2[C@@H]3C(=O)N(Cc4ccc5c(c4)OCO5)C(=O)[C@@H]3CC[C@@H]12	-0.151
Cc1ccc(S(=O)(=O)N2[C@@H](c3ccccc3)C(C(=O)O)=CC[C@H]2c2ccccc2)cc1	-0.0024
